The whole screen tested about 39,000 compounds, of which about 1,500 (3.8%) were called active. The entries come from a sample that favours actives as a whole.
These molecules were tested on HSkMC (human skeletal muscle cells) (assay: cytotoxicity call (relative viability < 0.9)). Conditions: 10 µM.

| SMILES | cytotoxicity call |
| --- | --- |
| CNCc1cccnc1 | inactive |
| C=C(C)[C@@H]1[C@H]2OC(=O)[C@H]1[C@]1(O)C[C@H]3O[C@]34C(=O)O[C@H]2[C@]14C | inactive |
| C[N+]12CCC(CC1)C(OC(=O)C(O)(c1ccccc1)c1ccccc1)C2.[Br-] (stereo unspecified) | inactive |
| COc1cc([C@@H](O)CN)ccc1O | inactive |
| O=C1N[C@@H]2C(=C[C@H](O)[C@@H](O)[C@H]2O)c2cc3c(c(O)c21)OCO3 | active |
| CC1=C2CC3C(CC=C4CC(O)CCC43C)C2CCC12OC1CC(C)CNC1C2C (stereo unspecified) | inactive |
| c1ccc2c(c1)sc1ccccc12 | active |
| CN(C)C(=O)Oc1ccc[n+](C)c1.[Br-] | inactive |
| O=C(O)C[C@@H]1CC[C@H]2NC[C@@H](O)COC[C@@H]2O1 | inactive |
| Cc1cc(O[C@@H]2O[C@H](CO)[C@@H](O)[C@H](O)[C@H]2O)c2c3c(c(=O)oc2c1)CCC3 | inactive |
| CC(=O)CC1CCCCN1.Cl (stereo unspecified) | inactive |
| CC1(C)C(=O)C=CC2(C)C1=C(O)C(=O)C1(C)C2CCC2(C)C(c3ccoc3)CC3OC321 (stereo unspecified) | active |
| CC12CCC3C(CCC4CC(O)CCC43C)C1CCC2=O (stereo unspecified) | inactive |
| O=C1C[C@@H](CO)CN1 | inactive |
| COC(=O)[C@H]1O[C@@H]2C[C@H]3O[C@@H](n4cnc5c(N)ncnc54)[C@H](OC)[C@H]3O[C@@]2(O)[C@@H](O)[C@@H]1O | inactive |
| CCC(=O)CCCCC[C@@H]1NC(=O)[C@H]2CCCCN2C(=O)[C@H]([C@@H](C)CC)NC(=O)[C@H](Cc2cn(OC)c3ccccc23)NC1=O | active |
| O=C(NC(O)C(Cl)(Cl)Cl)NC(O)C(Cl)(Cl)Cl (stereo unspecified) | inactive |
| C1C[C@@H]2C[C@@H]2N1 | inactive |
| [N-]=[N+]=CC(=O)OCC(N)C(=O)O (stereo unspecified) | inactive |
| COc1ccc(O)c(C(C)(C)C)c1 | inactive |
| CN1CCC2(C)c3cc(O)ccc3N(C)C12.O=C(O)C=CC(=O)O (stereo unspecified) | inactive |

| SMILES | cytotoxicity call |
| --- | --- |
| CC[C@@H](C(=O)[C@@H](C)[C@@H](O)[C@H](C)[C@@H]1O[C@@H]([C@@H](CC)C(=O)O)CC[C@@H]1C)[C@H]1O[C@]2(C=C[C@@H](O)[C@]3(CC[C@@](C)([C@H]4CC[C@](O)(CC)[C@H](C)O4)O3)O2)[C@H](C)C[C@@H]1C | active |
| CN(C)C(=O)[C@@]1(Cc2ccccc2CN=[N+]=[N-])N=C(c2ccc(OCCCO)cc2)O[C@H]1c1ccccc1N=[N+]=[N-] | inactive |
| Cc1cc(C2=NO[C@](c3cc(Cl)cc(Cl)c3)(C(F)(F)F)C2)ccc1C(=O)NCC(=O)NCC(F)(F)F | active |
| O=C1[O][Pt]2([NH][C@@H]3CCCC[C@H]3[NH]2)[O]C1=O | active |
| COCCCNC(=O)[C@@]1(Cc2ccccc2CN=[N+]=[N-])N=C(c2ccc(OCCCO)cc2)O[C@H]1c1ccccc1CN=[N+]=[N-] | inactive |
| NCCc1ccc(O)cc1 [listing 1 of 2 here] | inactive |
| Cc1cc2c(C(C)C)c(O)c(O)c(C=O)c2c(O)c1-c1c(C)cc2c(C(C)C)c(O)c(O)c(C=O)c2c1O [listing 2 of 2 here] | active |
| Cn1ccnc1CN1CCC[C@]2(CCNC2=O)C1 | inactive |
| C=C1[C@@H](C)[C@H]2[C@H](Cc3ccccc3)NC(=O)[C@]23[C@H](OC(C)=O)/C=C/[C@](C)(O)C(=O)[C@@H](C)C/C=C/[C@H]3[C@@H]1O | active |
| CC12CCC3C(CC=C4CC(O)CCC43C)C1CCC2=O (stereo unspecified) | inactive |
| NCCc1ccc(O)cc1 [listing 2 of 2 here] | inactive |
| O=c1[nH]c2ccccc2n1C1CCN(Cc2ccc(-c3nc4cc5[nH]cnc5cc4nc3-c3ccccc3)cc2)CC1 | active |
| c1ccc2cc3c(cc2c1)-c1cccc2cccc-3c12 | inactive |
| C[C@@H]1CN([C@@H](C)CO)C(=O)CCCn2cc(nn2)CO[C@@H]1CN(C)C(=O)Oc1ccc2ccccc2c1 | inactive |
| CN[C@H]1C[C@@H](N)[C@H](O)[C@@H](O[C@@H]2O[C@H](CO)[C@H](O)[C@@H]3O[C@@]4(O[C@H]23)O[C@H]([C@@H](N)CO)[C@H](O)[C@H](O)[C@H]4O)[C@@H]1O | active |
| CCC1(C2OC(C3OC(O)(CO)C(C)CC3C)CC2C)CCC(C2(C)CCC3(CC(O)C(C)C(C(C)C(OC)C(C)C(=O)[O-])O3)O2)O1.[Na+] (stereo unspecified) | inactive |
| C[C@@H]1CN([C@H](C)CO)C(=O)c2c(c3ccccc3n2C)-c2ccccc2CO[C@@H]1CN(C)C(=O)Oc1ccccc1 | inactive |
| C=C(C)[C@H]1O[C@H]2CC[C@@]3(C)[C@@](O)(CC[C@H]4[C@@H]5OC(C)(C)[C@H]6C[C@@H]7C(=C)Cc8c(Cl)cc9[nH]c(c5c9c8[C@@]76O)[C@@]43C)[C@]23O[C@@H]3[C@H]1O | inactive |
| CN(C)c1ccc(CCN)cc1 | inactive |
| CC(=O)NN1Cc2ccccc2C1=N | inactive |
| Cc1cc([C@@H](C#N)c2ccc(Cl)cc2)c(Cl)cc1NC(=O)c1cc(I)cc(I)c1O | active |

| SMILES | cytotoxicity call |
| --- | --- |
| O=C(O)CNCP(=O)(O)O | inactive |
| CC[n+]1c(-c2ccccc2)c2cc(N)ccc2c2ccc(N)cc21.[Br-] | inactive |
| O=[N+]([O-])C(Br)(CO)CO [listing 2 of 2 here] | active |
| C[C@H](N)[C@H](O)c1ccc(O)c(O)c1 | inactive |
| CCCC(C)C1(CC)C(=O)N=C([S-])NC1=O.[Na+] (stereo unspecified) | inactive |
| C[C@H](CO)N1C[C@H](C)[C@@H](CN(C)C(=O)Oc2cccc3ccccc23)OCc2cn(nn2)CCCC1=O | inactive |
| Cc1nn[nH]n1 | inactive |
| CC(=O)OC1CC(OC2C(O)CC(OC3C(O)CC(OC4CCC5(C)C(CCC6C5CC(O)C5(C)C(C7=CC(=O)OC7)CCC65O)C4)OC3C)OC2C)OC(C)C1OC1OC(CO)C(O)C(O)C1O (stereo unspecified) | active |
| CC(C)CC(CN)CC(=O)O (stereo unspecified) | inactive |
| CO[C@H]1[C@@H](O)[C@@H](O[C@H]2CC[C@]3(C=O)[C@@H]4[C@@H](CC[C@]3(O)C2)[C@@]2(O)CC[C@H](C3=CC(=O)OC3)[C@@]2(C)C[C@H]4OC(C)=O)O[C@@H](C)[C@@H]1OC(C)=O | inactive |
| Cc1cc2c(C(C)C)c(O)c(O)c(C=O)c2c(O)c1-c1c(C)cc2c(C(C)C)c(O)c(O)c(C=O)c2c1O [listing 1 of 2 here] | inactive |
| CC(CO)NC(=O)C1C=C2c3cccc4[nH]cc(c34)CC2N(C)C1.O=C(O)C=CC(=O)O (stereo unspecified) | inactive |
| NCCN1CCN(c2ccc(F)cc2)CC1 | inactive |
| O=[N+]([O-])C(Br)(CO)CO [listing 1 of 2 here] | active |
| O=C(O)Cc1cccnc1C(=O)O | inactive |
| COC(=O)[C@@]1(Cc2ccccc2N=[N+]=[N-])N=C(c2ccc(OCCCO)cc2)O[C@H]1c1ccccc1CN=[N+]=[N-] | inactive |
| NC1(c2ccc(Cl)cc2)CC1 | inactive |
| COC(=O)[C@]1(Cc2ccccc2N=[N+]=[N-])N=C(c2ccc(OCCCO)cc2)O[C@@H]1c1ccccc1N=[N+]=[N-] | active |
| CN1C(=O)[C@@]23C[C@]4([C@@]56C[C@]78SS[C@](CO)(C(=O)N7[C@@H]5Nc5ccccc56)N(C)C8=O)c5ccccc5N[C@H]4N2C(=O)[C@@]1(CO)SS3 | active |

From the antibiotic and cytotoxicity screens of Wong et al. (2023)
